Records with an inconclusive call do not appear. Activity calls are given as the source filed them. How the source made its calls, unless noted: active means hit-call score of the fitted dose curve at least 0.9, where 1 is the maximum; inactive means score below 0.9.

Test [1] has as its target Myc proto-oncogene protein (Homo sapiens) (UniProt P01106). Description: ATG_Myc_CIS: Attagene CIS-FACTORIAL HepG2 Assay for human Myelocytomatosis (Myc) Proto-Oncogene Transcription Factor (AID 2282990). Particulars: HepG2, Attagene cis-reporter transcription factor activity; actives raise or lower the signal. The method in brief: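 After 24 h chemical treatment of HepG2 cells carrying multiplexed cis-regulated reporter constructs, reporter transcripts quantified by RT-PCR and capillary electrophoresis of fluorescent fragments. Gain or loss fitted against DMSO baseline.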

Test [2] can be described thus: ATG_NF_kB_CIS: Attagene CIS-FACTORIAL HepG2 Assay for human Nuclear Factor Kappa B (NF-kB) (AID 2282991). Particulars: HepG2 Attagene cis-factorial NF-kB reporter mRNA; actives raise or lower the signal. In a few lines: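 Fluorescence of labelled RT-PCR products separated by capillary electrophoresis gives reporter mRNA levels from transfected HepG2 cells exposed 24 h; values are fitted in both directions relative to DMSO.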

Test [3] can be described thus: ATG_NRF2_ARE_CIS: Attagene CIS-FACTORIAL HepG2 Assay for human Nuclear Factor Erythroid 2 Related Factor 2 (NFR2) response to Antioxidant Response Elements (ARE) (AID 2282992). Particulars: HepG2 Attagene ARE/NRF2 reporter, transcription factor activity; actives raise or lower the signal. The method in brief:
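Cis-factorial assay: transfected HepG2 reporter library, 24 h dosing, mRNA readout via RT-PCR/CE; DMSO-referenced bidirectional analysis.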

The nature of test [4]: ATG_Oct_MLP_CIS: Attagene CIS-FACTORIAL HepG2 Assay for human Octamer-Binding Transcription Factor (Oct) (AID 2282993). The note with it: HepG2 Attagene cis-factorial Oct reporter, mRNA; actives raise or lower the signal. The method in brief: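 HepG2 cells transiently transfected with cis-element-driven reporter transcription units (endogenous TF activity); 24 h compound exposure. Reporter mRNA quantified by RT-PCR, 6-FAM labelling, HpaI digestion and capillary electrophoresis; bidirectional fit versus DMSO baseline.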

In test [5] the target is Cellular tumor antigen p53 (Homo sapiens) (UniProt P04637). Description: ATG_p53_CIS: Attagene CIS-FACTORIAL HepG2 Assay for human p53 Transcription Factor (AID 2282994). Particulars: HepG2 p53 cis-element reporter, Attagene mRNA; actives raise or lower the signal. The method in brief:
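Using HepG2 hepatoma cells carrying cis-acting multiplexed reporters, mRNA induction is detected after a 24 h exposure. Gain- and loss-of-signal responses are fitted relative to DMSO-treated cells.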

A short description of test [6]: BSK_3C_TissueFactor: BioMAP Diversity Plus: 3C Assay for Tissue Factor Biomarker Activity (AID 2282997). Particulars: BioMAP 3C HUVEC, tissue factor biomarker readout; actives raise or lower the signal. In a few lines: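 Dosing of human umbilical vein endothelial cells preceded a 24 h incubation. Tissue Factor was then read by ELISA, with increases and decreases both scored relative to DMSO controls.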

The nature of test [7]: BSK_3C_uPAR: BioMAP Diversity Plus: 3C Assay for Urokinase-type plasminogen activator receptor (uPAR) Biomarker Activity (AID 2282998). Particulars: BioMAP 3C HUVEC, uPAR biomarker ELISA; actives raise or lower the signal. In a few lines:
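Primary human umbilical vein endothelial cells, 3C system; surface uPAR measured by ELISA 24 h after dosing. Cytotoxicity via SRB total protein in parallel cultures; bidirectional fit against DMSO.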

The nature of test [8]: BSK_3C_VCAM1: BioMAP Diversity Plus: 3C Assay for Vascular cell adhesion molecule 1 (VCAM1) Biomarker Activity (AID 2282999). The note with it: BioMAP 3C HUVEC, VCAM1 ELISA, cytokine-stimulated; actives raise or lower the signal. The method in brief:
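Endothelial cells from human umbilical vein are treated with test chemical. At 24 h, VCAM-1 is measured by ELISA, and responses in either direction are fitted relative to DMSO.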

Test [9] in a line: BSK_4H_Eotaxin3: BioMAP Diversity Plus: 4H Assay for Eotaxin 3 Biomarker Activity (AID 2283000).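 On outcome: CCL26 protein level quantified by ELISA in parallel with SRB cytotoxicity check.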 The note with it: primary human endothelial cells (HUVEC); actives raise or lower the signal. In a few lines: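 Human umbilical vein endothelial cells (BSK_4H system) dosed with test chemical; Eotaxin-3 (CCL26) measured by ELISA 24 h after dosing. Bidirectional curve fitting relative to DMSO negative control as baseline.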

Test [10] concerns the target human Peroxisome Proliferator-activated Receptor alpha (PPARa), PPARA (gene 5465) (UniProt Q07869). Description: ATG_PPARa_TRANS: Attagene TRANS-FACTORIAL HepG2 Assay for human Peroxisome Proliferator-activated Receptor alpha (PPARa) (AID 2283001; active means hit-call score of the fitted dose curve at least 0.9, where 1 is the maximum;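 on AC50: potency for gain of reporter signal over DMSO so agonist or activator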). The method in brief:
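Read-out is fluorescence of reporter cDNA fragments resolved by capillary electrophoresis after RT-PCR. Human HepG2 liver cells carried transfected PPARa-Gal4 chimera and GAL4-UAS reporter units, treated 24 h; activity scored as increase over DMSO.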

Read-out in test [11]: Intercellular Adhesion Molecule 1 (ICAM1), ICAM1 (gene 3383)
The experiment in a line: BSK_3C_ICAM1: BioMAP Diversity Plus: 3C Assay for Intercellular Adhesion Molecule 1 (ICAM1) Biomarker Activity (AID 2283003). Particulars: primary human endothelial cells (HUVEC); actives raise or lower the signal. In a few lines:
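ICAM-1 levels measured by ELISA after HUVEC cultures in the 3C system had been dosed for 24 h. Gain or loss of signal relative to DMSO was fitted in both directions.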

Test [12] is described as follows: BSK_3C_Proliferation: Cell Proliferation Assessment in the BioMAP Diversity Plus: 3C Assay (AID 2283006).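 On AC50: potency may reflect either rise or fall in cell number versus DMSO.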 The note with it: primary human endothelial cells (HUVEC). The method in brief:
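Read-out is total protein by SRB absorbance at 560 nm, taken as a proxy for relative cell number. Primary human umbilical vein endothelium cultured below confluence was dosed for 48 h, TCA-fixed and SRB-stained; curves were fitted bidirectionally versus DMSO.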

The target of test [13] is Nuclear receptor subfamily 1 group I member 2 (Homo sapiens) (UniProt O75469). Description: ATG_PXR_TRANS: Attagene TRANS-FACTORIAL HepG2 Assay for human Pregnane X Receptor (PXR) (AID 2283008; active means hit-call score of the fitted dose curve at least 0.9, where 1 is the maximum). In a few lines:
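Fluorescence intensity of FAM-labelled, HpaI-digested reporter amplicons, separated by capillary electrophoresis, quantifies induction. HepG2 cells with PXR-Gal4 trans-reporter system were exposed 24 h; DMSO defines baseline.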

Test [14] addresses Peroxisome proliferator-activated receptor gamma (Homo sapiens) (UniProt P37231). Description: ATG_PPARg_TRANS: Attagene TRANS-FACTORIAL HepG2 Assay for human Peroxisome Proliferator-activated Receptor-gamma (PPARg) (AID 2283007; active means hit-call score of the fitted dose curve at least 0.9, where 1 is the maximum). The method in brief:
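Twenty-four hours after chemical dosing of transiently transfected HepG2 cells, isolated RNA was converted to cDNA, reporter sequences amplified and 6-FAM-labelled, then HpaI-digested and analysed by capillary electrophoresis. Signal increase against DMSO was fitted.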

Test [15] has as its target human Retinoic Acid Receptor gamma (RARg), RARG (gene 5916) (UniProt P13631). The experiment in a line: ATG_RARg_TRANS: Attagene TRANS-FACTORIAL HepG2 Assay for human Retinoic Acid Receptor gamma (RARg) (AID 2283009; active means hit-call score of the fitted dose curve at least 0.9, where 1 is the maximum). The method in brief:
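Transient transfection of HepG2 with multi-reporter constructs, then 24 h chemical treatment. Total RNA isolated, reverse-transcribed, PCR-amplified, fluorescently labelled and resolved by capillary electrophoresis; activity scored as mRNA induction versus DMSO.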

The target of test [16] is human RAR-related Orphan Receptor gamma (RORg), RORC (gene 6097) (UniProt P51449). The experiment in a line: ATG_RORg_TRANS: Attagene TRANS-FACTORIAL HepG2 Assay for human RAR-related Orphan Receptor gamma (RORg) (AID 2283011; active means hit-call score of the fitted dose curve at least 0.9, where 1 is the maximum). The method in brief:
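Reporter transcripts from a transfected RORg-GAL4 chimera in HepG2 cells were quantified 24 h after dosing by RT-PCR, 6-FAM labelling, HpaI digestion and capillary electrophoresis; increases over DMSO baseline were fitted.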

The target in test [17] is human RAR-related Orphan Receptor beta (RORb), RORB (gene 6096) (UniProt Q92753). The experiment in a line: ATG_RORb_TRANS: Attagene TRANS-FACTORIAL HepG2 Assay for human RAR-related Orphan Receptor beta (RORb) (AID 2283010; active means hit-call score of the fitted dose curve at least 0.9, where 1 is the maximum). The method in brief: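 Readout is reporter-gene mRNA induction, detected as fluorescence after RT-PCR and capillary electrophoresis, fitted for gain of signal against DMSO controls. Transiently transfected HepG2 liver cells carrying GAL4-UAS reporter constructs were treated for 24 hours.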

For test [18], the target named is human Retinoic Acid Receptor beta (RARb), RARB (gene 5915) (UniProt P10826). The experiment in a line: ATG_RARb_TRANS: Attagene TRANS-FACTORIAL HepG2 Assay for human Retinoic Acid Receptor beta (AID 2283004; active means hit-call score of the fitted dose curve at least 0.9, where 1 is the maximum). The method in brief:
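Induction of reporter mRNA from a chimeric RARb-Gal4 construct was measured by RT-PCR, FAM labelling, HpaI digestion and capillary electrophoresis. Measurements followed 24 h compound treatment of transiently transfected human HepG2 liver cells, with DMSO as baseline.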

Test [19] concerns the target Retinoic acid receptor alpha (Homo sapiens) (UniProt P10276). The experiment in a line: ATG_RARa_TRANS: Attagene TRANS-FACTORIAL HepG2 Assay for human Retinoic Acid Receptor alpha (RARa) (AID 2283005; active means hit-call score of the fitted dose curve at least 0.9, where 1 is the maximum). In a few lines: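 Reporter transcripts, measured by RT-PCR with fluorescent labeling and capillary electrophoresis after 24 h dosing, reflect activity of an exogenous human RARa–GAL4 fusion in transiently transfected HepG2. Fitted for increase relative to DMSO.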

Chain of human RAR-related Orphan Receptor gamma (RORg), RORC (gene 6097) (P51449 whole entry, looked up, the tested form may be a part): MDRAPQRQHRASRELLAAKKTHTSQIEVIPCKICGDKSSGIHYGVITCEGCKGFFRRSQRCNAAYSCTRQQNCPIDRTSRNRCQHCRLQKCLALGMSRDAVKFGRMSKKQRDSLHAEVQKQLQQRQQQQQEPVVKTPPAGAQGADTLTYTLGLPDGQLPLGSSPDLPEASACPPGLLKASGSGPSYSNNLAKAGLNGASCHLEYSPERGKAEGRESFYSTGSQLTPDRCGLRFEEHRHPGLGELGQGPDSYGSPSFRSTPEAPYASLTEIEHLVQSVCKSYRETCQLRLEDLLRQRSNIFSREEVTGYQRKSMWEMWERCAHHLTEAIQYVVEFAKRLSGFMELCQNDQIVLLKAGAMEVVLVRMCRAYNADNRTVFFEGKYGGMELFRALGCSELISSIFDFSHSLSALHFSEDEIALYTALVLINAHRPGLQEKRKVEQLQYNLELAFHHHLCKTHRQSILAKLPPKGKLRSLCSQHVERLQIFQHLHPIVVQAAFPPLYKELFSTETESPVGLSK
Chain of Peroxisome proliferator-activated receptor gamma (Homo sapiens) (P37231 whole entry, looked up): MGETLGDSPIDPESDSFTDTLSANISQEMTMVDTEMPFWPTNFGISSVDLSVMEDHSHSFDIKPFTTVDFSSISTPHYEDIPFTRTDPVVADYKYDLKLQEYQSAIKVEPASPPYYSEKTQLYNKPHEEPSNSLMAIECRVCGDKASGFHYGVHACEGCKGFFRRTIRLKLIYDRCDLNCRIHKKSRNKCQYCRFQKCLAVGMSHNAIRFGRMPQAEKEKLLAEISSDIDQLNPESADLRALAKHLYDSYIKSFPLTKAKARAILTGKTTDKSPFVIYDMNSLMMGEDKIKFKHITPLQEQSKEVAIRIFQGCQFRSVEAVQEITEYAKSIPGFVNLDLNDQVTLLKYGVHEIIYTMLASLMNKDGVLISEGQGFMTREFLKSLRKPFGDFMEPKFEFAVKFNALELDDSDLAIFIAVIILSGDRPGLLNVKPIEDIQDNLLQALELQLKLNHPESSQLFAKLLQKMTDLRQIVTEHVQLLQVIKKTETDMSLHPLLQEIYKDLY
Chain of Nuclear receptor subfamily 1 group I member 2 (Homo sapiens) (O75469 whole entry, looked up, the tested form may be a part): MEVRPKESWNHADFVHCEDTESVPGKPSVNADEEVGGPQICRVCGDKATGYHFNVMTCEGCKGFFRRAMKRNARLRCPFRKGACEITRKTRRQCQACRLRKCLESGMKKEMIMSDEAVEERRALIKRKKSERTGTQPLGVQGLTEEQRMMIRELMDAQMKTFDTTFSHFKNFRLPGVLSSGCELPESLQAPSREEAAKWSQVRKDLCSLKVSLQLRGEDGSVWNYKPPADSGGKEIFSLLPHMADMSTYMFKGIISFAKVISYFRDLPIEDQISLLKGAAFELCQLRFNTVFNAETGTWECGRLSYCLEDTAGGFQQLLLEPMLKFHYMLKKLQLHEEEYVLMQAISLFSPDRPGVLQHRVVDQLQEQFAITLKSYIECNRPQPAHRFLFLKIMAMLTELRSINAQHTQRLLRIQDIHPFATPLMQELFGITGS
Chain of Myc proto-oncogene protein (Homo sapiens) (P01106 whole entry, looked up, the tested form may be a part): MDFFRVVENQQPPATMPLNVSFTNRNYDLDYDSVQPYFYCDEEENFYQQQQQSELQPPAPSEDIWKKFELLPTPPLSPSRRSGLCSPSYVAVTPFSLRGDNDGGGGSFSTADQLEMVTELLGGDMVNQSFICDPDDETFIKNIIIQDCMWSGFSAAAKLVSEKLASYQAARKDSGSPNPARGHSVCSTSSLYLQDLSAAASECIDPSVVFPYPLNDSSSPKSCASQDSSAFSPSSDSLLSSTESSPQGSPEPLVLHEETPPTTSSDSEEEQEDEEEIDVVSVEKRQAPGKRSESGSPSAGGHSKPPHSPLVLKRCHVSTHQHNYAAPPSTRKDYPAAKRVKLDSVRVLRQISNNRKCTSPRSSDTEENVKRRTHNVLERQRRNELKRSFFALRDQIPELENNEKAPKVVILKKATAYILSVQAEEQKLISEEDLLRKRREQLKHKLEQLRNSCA
Chain of human RAR-related Orphan Receptor beta (RORb), RORB (gene 6096) (Q92753 whole entry, looked up, the tested form may be a part): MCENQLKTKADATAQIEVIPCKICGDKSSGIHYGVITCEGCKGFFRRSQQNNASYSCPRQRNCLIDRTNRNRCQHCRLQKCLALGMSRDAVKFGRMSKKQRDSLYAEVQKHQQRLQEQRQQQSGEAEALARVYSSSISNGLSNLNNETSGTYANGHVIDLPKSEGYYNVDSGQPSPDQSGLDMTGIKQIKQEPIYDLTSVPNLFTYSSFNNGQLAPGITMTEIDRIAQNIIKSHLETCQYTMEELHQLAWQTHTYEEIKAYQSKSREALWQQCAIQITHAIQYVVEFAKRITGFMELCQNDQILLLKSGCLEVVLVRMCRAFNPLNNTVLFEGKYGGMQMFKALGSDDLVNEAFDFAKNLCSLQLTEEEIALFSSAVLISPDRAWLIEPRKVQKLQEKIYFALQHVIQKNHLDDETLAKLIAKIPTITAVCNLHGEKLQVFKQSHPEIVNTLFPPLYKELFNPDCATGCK
Chain of human Peroxisome Proliferator-activated Receptor alpha (PPARa), PPARA (gene 5465) (Q07869 whole entry, looked up, the tested form may be a part): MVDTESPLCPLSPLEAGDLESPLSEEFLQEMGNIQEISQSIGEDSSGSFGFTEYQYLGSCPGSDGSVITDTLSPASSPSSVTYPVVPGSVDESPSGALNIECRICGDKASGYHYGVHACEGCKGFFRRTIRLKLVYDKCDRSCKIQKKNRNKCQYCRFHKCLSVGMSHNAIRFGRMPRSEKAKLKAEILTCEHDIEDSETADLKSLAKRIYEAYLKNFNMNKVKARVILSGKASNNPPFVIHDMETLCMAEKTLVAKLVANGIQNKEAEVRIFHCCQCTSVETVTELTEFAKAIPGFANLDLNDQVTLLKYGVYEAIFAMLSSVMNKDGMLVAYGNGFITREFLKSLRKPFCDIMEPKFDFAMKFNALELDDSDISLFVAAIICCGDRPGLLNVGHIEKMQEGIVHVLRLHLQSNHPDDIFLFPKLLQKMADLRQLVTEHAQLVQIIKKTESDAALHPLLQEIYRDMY
Chain of human Retinoic Acid Receptor gamma (RARg), RARG (gene 5916) (P13631 whole entry, looked up): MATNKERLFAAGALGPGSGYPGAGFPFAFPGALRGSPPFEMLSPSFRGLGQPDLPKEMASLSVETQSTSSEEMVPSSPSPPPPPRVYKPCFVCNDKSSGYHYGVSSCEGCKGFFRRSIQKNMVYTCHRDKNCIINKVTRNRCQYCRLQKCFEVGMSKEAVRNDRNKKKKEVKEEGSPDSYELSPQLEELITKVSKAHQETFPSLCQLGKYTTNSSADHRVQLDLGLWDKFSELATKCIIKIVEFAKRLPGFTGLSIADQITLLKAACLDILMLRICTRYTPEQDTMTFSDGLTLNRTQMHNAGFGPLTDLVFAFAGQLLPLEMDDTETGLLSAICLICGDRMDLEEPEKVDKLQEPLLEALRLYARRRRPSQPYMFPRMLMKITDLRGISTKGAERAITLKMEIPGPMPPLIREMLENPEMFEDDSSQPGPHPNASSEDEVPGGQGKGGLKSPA
Chain of human Retinoic Acid Receptor beta (RARb), RARB (gene 5915) (P10826 whole entry, looked up, the tested form may be a part): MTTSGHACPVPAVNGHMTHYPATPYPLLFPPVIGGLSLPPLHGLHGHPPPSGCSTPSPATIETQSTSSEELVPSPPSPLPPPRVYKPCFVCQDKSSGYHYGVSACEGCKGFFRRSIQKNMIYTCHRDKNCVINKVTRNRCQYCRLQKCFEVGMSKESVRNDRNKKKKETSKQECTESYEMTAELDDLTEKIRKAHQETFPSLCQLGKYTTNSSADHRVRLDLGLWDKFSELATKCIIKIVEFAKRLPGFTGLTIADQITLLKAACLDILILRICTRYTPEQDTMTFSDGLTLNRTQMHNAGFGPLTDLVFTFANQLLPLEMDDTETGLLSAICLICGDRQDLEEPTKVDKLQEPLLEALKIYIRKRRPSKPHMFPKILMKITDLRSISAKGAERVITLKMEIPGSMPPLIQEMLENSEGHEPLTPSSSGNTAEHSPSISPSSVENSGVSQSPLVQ
Chain of Cellular tumor antigen p53 (Homo sapiens) (P04637 whole entry, looked up): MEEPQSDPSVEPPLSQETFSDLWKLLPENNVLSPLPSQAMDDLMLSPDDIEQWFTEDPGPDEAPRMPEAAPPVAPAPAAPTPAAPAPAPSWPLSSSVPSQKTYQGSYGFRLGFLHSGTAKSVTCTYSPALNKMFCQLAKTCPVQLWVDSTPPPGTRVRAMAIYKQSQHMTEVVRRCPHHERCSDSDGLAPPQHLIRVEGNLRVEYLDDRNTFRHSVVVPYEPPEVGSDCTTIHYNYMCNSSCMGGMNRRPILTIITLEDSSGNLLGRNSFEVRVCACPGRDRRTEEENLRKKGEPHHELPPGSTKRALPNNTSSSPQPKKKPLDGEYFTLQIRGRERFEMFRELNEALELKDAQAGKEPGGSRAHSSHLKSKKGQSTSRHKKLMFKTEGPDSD
Chain of Retinoic acid receptor alpha (Homo sapiens) (P10276 whole entry, looked up, the tested form may be a part): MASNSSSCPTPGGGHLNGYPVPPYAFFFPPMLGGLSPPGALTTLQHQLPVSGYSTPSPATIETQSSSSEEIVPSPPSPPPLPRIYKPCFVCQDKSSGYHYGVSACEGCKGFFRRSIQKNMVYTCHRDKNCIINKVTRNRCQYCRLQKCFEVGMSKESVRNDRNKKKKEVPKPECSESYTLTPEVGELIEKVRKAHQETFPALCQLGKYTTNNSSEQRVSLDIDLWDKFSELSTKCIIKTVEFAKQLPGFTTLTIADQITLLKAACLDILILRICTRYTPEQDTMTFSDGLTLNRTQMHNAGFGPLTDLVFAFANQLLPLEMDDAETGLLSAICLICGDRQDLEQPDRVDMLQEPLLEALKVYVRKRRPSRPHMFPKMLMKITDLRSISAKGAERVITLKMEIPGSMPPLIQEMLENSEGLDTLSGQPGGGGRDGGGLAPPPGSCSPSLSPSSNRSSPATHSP

With `Nc1nc(Cl)nc2c1ncn2[C@H]1C[C@H](O)[C@@H](CO)O1`, the result in test [1], in [3], in test [4], in test [5], in test [7] and in test [8] was inactive. For the same molecule, the result in [9], in test [11] and in test [13] was inactive. Further, the AC50 in test [2] was 16.9 µM (active); in test [6], 0.494 µM (active); in [10], 66.5 µM (active); in test [12], 0.147 µM (active).
In the case of `O=C(N[C@@H](c1ccccc1)[C@@H]1CCCCN1)c1cccc(C(F)(F)F)c1Cl`, the concentration at half-maximal activity (AC50) in [1] was 54 µM (active); in test [2] it was 53.2 µM (active); in test [3], 9.19 µM (active); in [4], 22.6 µM (active); in test [6] it was 20 µM (active); in test [7], 20 µM (active). The AC50 is 27.6 µM (active) in test [12] and 5.4 µM (active) in test [13]. The outcome in test [8], in test [9], in test [10], in test [11], in test [14] and in [15] was inactive.
In the case of `CC1=C(C)S(=O)(=O)CCS1(=O)=O`, the call in [1], in [2], in [4], in [6], in [7] and in [8] was inactive. In addition, the outcome in test [9], in test [10], in test [11], in [12], in test [13] and in [16] was inactive. The AC50 in test [3] is 17.8 µM (active); in test [14], 77.8 µM (active).
With `O=C(O)c1cccnc1`, the molecule was called inactive in [1], in test [2], in [3], in test [4], in test [6] and in test [7]. In addition, the result in test [8], in test [9], in test [10], in test [11], in test [12] and in test [14] was inactive. The outcome in [13], in test [17] and in [16] was inactive.
With `O=NO`, the molecule was classed as inactive in test [1], in test [2], in [3], in test [4], in test [6] and in test [7]. Further, the result in test [8], in test [9], in test [10], in [11], in test [18] and in [12] was inactive. For the same molecule, the result in test [13] and in [17] was inactive.
As for `CS(=O)(=O)c1ccc([C@@H](C[C@H]2CCC(=O)C2)C(=O)Nc2cnccn2)cc1Cl`, the molecule was called inactive in [1], in test [2], in [4], in [5], in test [6] and in test [7]. Also, the result in test [8], in [9], in test [10], in test [11], in test [12] and in test [14] was inactive. In addition, the outcome in test [13], in [17] and in [16] was inactive. Also, the AC50 in [3] is 48.9 µM (active).
With `Oc1ccc(O)cc1`, the molecule was called inactive in test [1], in test [2], in test [4], in test [6], in test [7] and in test [10]. Moreover, the result in test [11], in test [18], in test [19], in test [14], in [15] and in [17] was inactive. Further, the AC50 was 16.6 µM (active) in test [3], 15.6 µM (active) in test [8], 20 µM (active) in [9] and 20 µM (active) in test [12].

The record behind these values is PubChem BioAssay (EPA / NIEHS).
